According to the supplement of paper PMC12669032:

Tests used:
Assay in all cases: growth AUC relative to DMSO control (median of replicates) (fraction); higher = more growth (less inhibition), active = hit call of the paper
Settings in all cases: 20 µM; 24 h;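 active = AUC reduced over 20% with Padj below 0.05 in at least 2 of 3 replicates; inactive = otherwise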
Akkermansia muciniphila = system: Akkermansia muciniphila
Procedure, shortened: (§1)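 Area under the growth curve was normalised to the plate median of solvent-only wells, or to row and column medians on the industrial chemical plate. Growth curves came from anaerobic gut bacterial monocultures in mGAM at 37 °C, seeded at OD600 0.05 with 20 µM compound (1% DMSO), and read at OD600 hourly for 24 h with the minimum OD set to 0. The value is the median of three biological replicates grown on separate days.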

Bacteroides caccae = system: Bacteroides caccae
Procedure, shortened: as §1

Bacteroides clarus = system: Bacteroides clarus
Procedure, shortened: as §1

Bacteroides dorei = system: Bacteroides dorei
Procedure, shortened: as §1

Bacteroides stercoris = system: Bacteroides stercoris
Procedure, shortened: as §1

[1] = system: Bacteroides thetaiotaomicron
Procedure, shortened: as §1

Bacteroides uniformis = system: Bacteroides uniformis
Procedure, shortened: as §1

[2] = system: Bifidobacterium longum subsp. longum
Procedure, shortened: as §1

Clostridium difficile = system: Clostridium difficile
Procedure, shortened: as §1

Collinsella aerofaciens = system: Collinsella aerofaciens
Procedure, shortened: as §1

Coprococcus comes = system: Coprococcus comes
Procedure, shortened: as §1

Escherichia coli ED1a = system: Escherichia coli ED1a
Procedure, shortened: as §1

Escherichia coli IAI1 = system: Escherichia coli IAI1
Procedure, shortened: as §1

Eubacterium rectale = system: Eubacterium rectale
Procedure, shortened: as §1

[3] = system: Fusobacterium nucleatum subsp. animalis
Procedure, shortened: as §1

Lactobacillus gasseri = system: Lactobacillus gasseri
Procedure, shortened: as §1

Lactobacillus paracasei = system: Lactobacillus paracasei
Procedure, shortened: as §1

Odoribacter splanchnicus = system: Odoribacter splanchnicus
Procedure, shortened: as §1

[4] = system: Parabacteroides distasonis
Procedure, shortened: as §1

Parabacteroides merdae = system: Parabacteroides merdae
Procedure, shortened: as §1

Measured: growth AUC

ClC1=C(Cl)[C@]2(Cl)[C@@H]3[C@@H]4C[C@@H]([C@H]5O[C@@H]45)[C@@H]3[C@@]1(Cl)C2(Cl)Cl
inactive: Akkermansia muciniphila 0.945 | Bacteroides caccae 0.98 | Bacteroides clarus 1.01 | Bacteroides dorei 1 | Bacteroides stercoris 0.947 | [1] 0.967 | Bacteroides uniformis 0.979 | [2] 1.02 | Clostridium difficile 0.973 | Collinsella aerofaciens 0.989 | Coprococcus comes 0.95 | Escherichia coli ED1a 0.977 | Escherichia coli IAI1 0.996 | Eubacterium rectale 0.999 | [3] 0.881 | Lactobacillus gasseri 0.999 | Lactobacillus paracasei 0.959 | Odoribacter splanchnicus 0.899 | [4] 1.05 | Parabacteroides merdae 0.932

CC(C)(C)c1ccc(CSc2cnn(C(C)(C)C)c(=O)c2Cl)cc1
inactive: Akkermansia muciniphila 0.971 | Bacteroides caccae 0.95 | Bacteroides clarus 0.959 | Bacteroides dorei 0.991 | Bacteroides stercoris 1.07 | [1] 0.975 | Bacteroides uniformis 0.986 | [2] 0.97 | Clostridium difficile 0.963 | Collinsella aerofaciens 0.999 | Coprococcus comes 0.976 | Escherichia coli ED1a 1 | Escherichia coli IAI1 0.986 | Eubacterium rectale 0.966 | [3] 1.05 | Lactobacillus gasseri 0.945 | Lactobacillus paracasei 1.16 | Odoribacter splanchnicus 1.07 | [4] 0.988 | Parabacteroides merdae 0.962

CC(Oc1ccc(Cl)cc1Cl)C(=O)O (stereo not given)
inactive: Akkermansia muciniphila 1.09 | Bacteroides caccae 1.02 | Bacteroides clarus 0.987 | Bacteroides dorei 0.942 | Bacteroides stercoris 0.981 | [1] 1 | Bacteroides uniformis 0.979 | [2] 1.04 | Clostridium difficile 1.01 | Collinsella aerofaciens 0.976 | Coprococcus comes 1.02 | Escherichia coli ED1a 0.978 | Escherichia coli IAI1 0.966 | Eubacterium rectale 1.04 | [3] 0.97 | Lactobacillus gasseri 0.927 | Lactobacillus paracasei 0.989 | Odoribacter splanchnicus 0.965 | [4] 0.857 | Parabacteroides merdae 0.973

CNC(=O)Oc1cccc2c1OC(C)(C)C2O (stereo not given)
inactive: Akkermansia muciniphila 1.07 | Bacteroides caccae 1.01 | Bacteroides clarus 1.04 | Bacteroides dorei 1.02 | Bacteroides stercoris 1.06 | [1] 1.01 | Bacteroides uniformis 0.998 | [2] 0.967 | Clostridium difficile 1.03 | Collinsella aerofaciens 1.01 | Coprococcus comes 1.05 | Escherichia coli ED1a 1.01 | Escherichia coli IAI1 1.01 | Eubacterium rectale 1.05 | [3] 1.15 | Lactobacillus gasseri 0.862 | Lactobacillus paracasei 1.11 | Odoribacter splanchnicus 1.02 | [4] 0.88 | Parabacteroides merdae 1.09

O=C1C(Cl)=C(Cl)C(=O)c2ccccc21
inactive: Akkermansia muciniphila 0.907 | Bacteroides caccae 0.987 | Bacteroides clarus 0.987 | Bacteroides dorei 0.958 | Bacteroides stercoris 0.962 | [1] 0.996 | Bacteroides uniformis 0.986 | [2] 0.904 | Clostridium difficile 0.912 | Collinsella aerofaciens 0.988 | Coprococcus comes 1.05 | Escherichia coli ED1a 1.02 | Escherichia coli IAI1 0.973 | Eubacterium rectale 1.34 | [3] 1.02 | Lactobacillus gasseri 0.929 | Lactobacillus paracasei 0.941 | Odoribacter splanchnicus 0.797 | [4] 0.938 | Parabacteroides merdae 0.967

COc1ccc(-c2ccccc2)cc1NNC(=O)OC(C)C
inactive: Akkermansia muciniphila 0.865 | Bacteroides caccae 0.921 | Bacteroides clarus 0.974 | Bacteroides dorei 0.991 | Bacteroides stercoris 1.08 | [1] 0.958 | Bacteroides uniformis 0.942 | [2] 0.982 | Clostridium difficile 0.993 | Collinsella aerofaciens 1.05 | Coprococcus comes 0.957 | Escherichia coli ED1a 1.03 | Escherichia coli IAI1 1.01 | Eubacterium rectale 1 | [3] 0.965 | Lactobacillus gasseri 0.967 | Lactobacillus paracasei 0.971 | Odoribacter splanchnicus 0.948 | [4] 0.892 | Parabacteroides merdae 0.937

CC(Cc1ccc(C(C)(C)C)cc1)CN1C[C@@H](C)O[C@@H](C)C1 (stereo not given in full)
inactive: Akkermansia muciniphila 1.04 | Bacteroides caccae 1.03 | Bacteroides clarus 0.974 | Bacteroides dorei 1.01 | Bacteroides stercoris 1.07 | [1] 0.996 | Bacteroides uniformis 1.05 | [2] 0.992 | Clostridium difficile 1.02 | Collinsella aerofaciens 1 | Coprococcus comes 1.03 | Escherichia coli ED1a 1.01 | Escherichia coli IAI1 1.06 | Eubacterium rectale 0.983 | [3] 1.07 | Lactobacillus gasseri 1.06 | Lactobacillus paracasei 1.07 | Odoribacter splanchnicus 1.07 | [4] 0.985 | Parabacteroides merdae 0.999

CCOC(=O)OC1=C(c2cc(C)ccc2C)C(=O)NC12CCC(OC)CC2 (stereo not given)
inactive: Akkermansia muciniphila 0.953 | Bacteroides caccae 1 | Bacteroides clarus 0.995 | Bacteroides dorei 0.996 | Bacteroides stercoris 1.04 | [1] 0.971 | Bacteroides uniformis 0.982 | [2] 0.996 | Clostridium difficile 0.977 | Collinsella aerofaciens 0.997 | Coprococcus comes 0.998 | Escherichia coli ED1a 1.01 | Escherichia coli IAI1 0.983 | Eubacterium rectale 1.01 | [3] 0.965 | Lactobacillus gasseri 0.993 | Lactobacillus paracasei 0.992 | Odoribacter splanchnicus 0.969 | [4] 0.981 | Parabacteroides merdae 1.03

CCOP(=O)(NC(C)C)Oc1ccc(S(C)=O)c(C)c1 (stereo not given)
inactive: Akkermansia muciniphila 1.01 | Bacteroides caccae 0.999 | Bacteroides clarus 1.04 | Bacteroides dorei 1.04 | Bacteroides stercoris 1.02 | [1] 0.997 | Bacteroides uniformis 1.02 | [2] 1.06 | Clostridium difficile 1.08 | Collinsella aerofaciens 1 | Coprococcus comes 1.04 | Escherichia coli ED1a 1.03 | Escherichia coli IAI1 1.04 | Eubacterium rectale 1.05 | [3] 1.09 | Lactobacillus gasseri 1.07 | Lactobacillus paracasei 0.975 | Odoribacter splanchnicus 1.01 | [4] 1.13 | Parabacteroides merdae 1.05

Oc1ccc(Cl)c(Cl)c1Cl
inactive: Akkermansia muciniphila 0.923 | Bacteroides caccae 0.922 | Bacteroides clarus 0.975 | Bacteroides dorei 1.02 | Bacteroides stercoris 1.15 | [1] 1 | Bacteroides uniformis 0.96 | [2] 0.969 | Clostridium difficile 0.998 | Collinsella aerofaciens 0.993 | Coprococcus comes 1.02 | Escherichia coli ED1a 1.01 | Escherichia coli IAI1 0.971 | Eubacterium rectale 1.06 | [3] 1.09 | Lactobacillus gasseri 1.12 | Lactobacillus paracasei 1.01 | Odoribacter splanchnicus 0.978 | [4] 0.971 | Parabacteroides merdae 1.06

COc1cc(Cl)c(OC)cc1Cl
inactive: Akkermansia muciniphila 1.03 | Bacteroides caccae 1.04 | Bacteroides clarus 1 | Bacteroides dorei 1.04 | Bacteroides stercoris 1.01 | [1] 1.04 | Bacteroides uniformis 1 | [2] 0.995 | Clostridium difficile 1.05 | Collinsella aerofaciens 1.11 | Coprococcus comes 1.04 | Escherichia coli ED1a 1.03 | Escherichia coli IAI1 1.01 | Eubacterium rectale 0.986 | [3] 0.951 | Lactobacillus gasseri 0.94 | Lactobacillus paracasei 0.94 | Odoribacter splanchnicus 1 | [4] 1.02 | Parabacteroides merdae 1.05

O=C1c2ccccc2C(=O)N1SC(Cl)(Cl)Cl
inactive: Akkermansia muciniphila 1 | Bacteroides caccae 1.02 | Bacteroides clarus 0.977 | Bacteroides dorei 1.04 | Bacteroides stercoris 0.995 | [1] 0.999 | Bacteroides uniformis 1.05 | [2] 0.988 | Clostridium difficile 1.01 | Collinsella aerofaciens 0.983 | Coprococcus comes 1.01 | Escherichia coli ED1a 0.996 | Escherichia coli IAI1 1.02 | Eubacterium rectale 1.06 | [3] 1.02 | Lactobacillus gasseri 1.01 | Lactobacillus paracasei 0.963 | Odoribacter splanchnicus 1.02 | [4] 1.06 | Parabacteroides merdae 1.05

Clc1cc(Cl)c(Cl)cc1Cl
inactive: Akkermansia muciniphila 1.01 | Bacteroides caccae 0.997 | Bacteroides clarus 0.987 | Bacteroides dorei 0.981 | Bacteroides stercoris 1.14 | [1] 0.982 | Bacteroides uniformis 1.01 | [2] 1.07 | Clostridium difficile 0.98 | Collinsella aerofaciens 1.01 | Coprococcus comes 0.971 | Escherichia coli ED1a 1.02 | Escherichia coli IAI1 1.04 | Eubacterium rectale 0.986 | [3] 1.15 | Lactobacillus gasseri 0.973 | Lactobacillus paracasei 0.991 | Odoribacter splanchnicus 1.01 | [4] 1.05 | Parabacteroides merdae 0.998

COP(=O)(OC)OC(Br)C(Cl)(Cl)Br (stereo not given)
inactive: Akkermansia muciniphila 0.978 | Bacteroides caccae 0.987 | Bacteroides clarus 0.977 | Bacteroides dorei 0.986 | Bacteroides stercoris 0.984 | [1] 0.953 | Bacteroides uniformis 0.962 | [2] 0.99 | Clostridium difficile 0.987 | Collinsella aerofaciens 1.03 | Coprococcus comes 0.976 | Escherichia coli ED1a 0.991 | Escherichia coli IAI1 1.02 | Eubacterium rectale 0.915 | [3] 0.973 | Lactobacillus gasseri 1.02 | Lactobacillus paracasei 1.01 | Odoribacter splanchnicus 0.937 | [4] 1.06 | Parabacteroides merdae 1.01

CNC(=O)Oc1cc(C)c(N(C)C)c(C)c1
inactive: Akkermansia muciniphila 1.02 | Bacteroides caccae 1.03 | Bacteroides clarus 0.971 | Bacteroides dorei 1.04 | Bacteroides stercoris 0.852 | [1] 0.995 | Bacteroides uniformis 1 | [2] 0.991 | Clostridium difficile 1.1 | Collinsella aerofaciens 0.995 | Coprococcus comes 1.01 | Escherichia coli ED1a 0.982 | Escherichia coli IAI1 0.978 | Eubacterium rectale 1 | [3] 0.952 | Lactobacillus gasseri 0.998 | Lactobacillus paracasei 0.953 | Odoribacter splanchnicus 1.08 | [4] 0.988 | Parabacteroides merdae 0.997

CN(C)C(=O)Nc1cccc(C(F)(F)F)c1
inactive: Akkermansia muciniphila 0.966 | Bacteroides caccae 0.97 | Bacteroides clarus 0.983 | Bacteroides dorei 0.991 | Bacteroides stercoris 0.911 | [1] 0.967 | Bacteroides uniformis 1.02 | [2] 0.961 | Clostridium difficile 1.02 | Collinsella aerofaciens 0.997 | Coprococcus comes 0.965 | Escherichia coli ED1a 1.01 | Escherichia coli IAI1 0.986 | Eubacterium rectale 1.01 | [3] 1.05 | Lactobacillus gasseri 1.05 | Lactobacillus paracasei 0.985 | Odoribacter splanchnicus 1.07 | [4] 0.961 | Parabacteroides merdae 1
